# The panel holds about 83,000 compounds, 20% with a hit somewhere; the sample as a whole holds those more often.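 Step 1: grow cells in 96-well plates. Step 2: add test compound at a single concentration. Step 3: incubate 48 h. Step 4: record percent growth.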 A number with no mark means an inactive call. Active and inactive are the calls of the source. How the source made its calls: active means growth percent below 10; inactive means the rest.
# Legend:
# Experiment in all cases: NCI-60 one-dose screen, 48 h (100 = growth as untreated, 0 = no growth, -100 = all killed)
# Conditions in all cases: 10 µM unless noted
# NCI-H226 lung = test system: NCI-H226 lung
# NCI-H322M lung = test system: NCI-H322M lung
# HOP-62 NSCLC = test system: HOP-62 NSCLC
# NCI-H460 lung = test system: NCI-H460 lung
# HOP-92 NSCLC = test system: HOP-92 NSCLC
# NCI-H522 lung = test system: NCI-H522 lung
# A549/ATCC NSCLC = test system: A549/ATCC NSCLC
# 786-0 renal = test system: 786-0 renal
# COLO 205 colon = test system: COLO 205 colon
# DU-145 prostate = test system: DU-145 prostate
# K-562 leukemia = test system: K-562 leukemia
# MALME-3M melanoma = test system: MALME-3M melanoma
# MDA-MB-231 breast = test system: MDA-MB-231 breast
# SF-268 CNS = test system: SF-268 CNS
# SF-295 CNS = test system: SF-295 CNS
# SF-539 CNS = test system: SF-539 CNS
# M14 melanoma = test system: M14 melanoma
# RXF 393 renal = test system: RXF 393 renal
# UACC-257 melanoma = test system: UACC-257 melanoma
SMILES,growth (NCI-H226 lung),growth (NCI-H322M lung),growth (HOP-62 NSCLC),growth (NCI-H460 lung),growth (HOP-92 NSCLC),growth (NCI-H522 lung),growth (A549/ATCC NSCLC),growth (786-0 renal),growth (COLO 205 colon),growth (DU-145 prostate),growth (K-562 leukemia),growth (MALME-3M melanoma),growth (MDA-MB-231 breast),growth (SF-268 CNS),growth (SF-295 CNS),growth (SF-539 CNS),growth (M14 melanoma),growth (RXF 393 renal),growth (UACC-257 melanoma)
CCN(CCN(C)C)C(=O)CNCc1cc(C(N)=O)ccn1,89.1%,106%,87%,108%,87.2%,78.1%,72.4%,103%,108%,112%,95.2%,114%,97.6%,108%,104%,105%,103%,,
COc1ccc2c(OCc3nnc4ccc(-c5ccccc5)nn34)ccnc2c1,,92% [2.5 µM],77.5% [2.5 µM],110% [2.5 µM],98.7% [2.5 µM],85.8% [2.5 µM],94.1% [2.5 µM],93.7% [2.5 µM],95.3% [2.5 µM],109% [2.5 µM],93.1% [2.5 µM],97.8% [2.5 µM],106% [2.5 µM],109% [2.5 µM],63.4% [2.5 µM],95.1% [2.5 µM],104% [2.5 µM],-13.9% [2.5 µM] (active),120% [2.5 µM]
COc1cc2cc(NCc3ccc(Cl)cc3)nc(C)c2cc1OC,,44.6%,56.5%,22.6%,36.3%,45.7%,39.8%,28.2%,26.5%,49%,9.09% (active),88.3%,42.1%,43.7%,34.4%,-14.9% (active),19.3%,48.5%,64.2%
Cc1nn(-c2nc3ccccc3[nH]2)c2c1C(c1ccc(OCc3ccc(F)cc3)cc1)CC(=O)N2 (stereo unspecified),74.5%,70.4%,69.5%,48%,72%,30.5%,41.8%,63.4%,103%,96%,87.6%,81.3%,42.8%,46.7%,19%,56.7%,58.5%,,
Cc1cc(N(CCNc2ccnc3cc(Cl)ccc23)Cc2ccc3c(c2)OCO3)nc(N2CCCC2)n1,65.4%,13.5%,-25.8% (active),-9.96% (active),60.5%,-28.7% (active),8.39% (active),-92% (active),-78.2% (active),29.7%,-33.2% (active),-72.8% (active),-8.4% (active),22.8%,-65.3% (active),-93.3% (active),-78.2% (active),-70.7% (active),
COc1ccc(C2CC(=O)c3c(O)c(OC)c(OC)c(OC)c3O2)c(O)c1 (stereo unspecified),66.8%,51.4%,64.9%,9.27% (active),77.9%,12%,28.1%,47.2%,57.3%,22.2%,13.9%,64.7%,24.9%,44.4%,7.86% (active),-7.78% (active),12.6%,,
CC(CCCC(=O)O)c1ccoc1 (stereo unspecified),102%,99.8%,101%,110%,108%,83.2%,100%,98.8%,101%,103%,103%,96.8%,109%,95.8%,95.4%,102%,97.2%,,
O=C1/C(=C\c2cccc(OCCCCCOc3ccc(Cl)cc3)c2)N=C2SCCCN12,,101%,71.1%,60.7%,48.1%,32.6%,45.5%,72.6%,60.1%,84%,41.7%,,54.2%,81.3%,43%,77.4%,44.5%,71.2%,
N#Cc1c(-c2ccc(C(F)(F)F)cc2)c(F)c(NCCC2CCC(O)C2)n2c1nc1ccccc12 (stereo unspecified),69.2%,58.5%,,42%,32.5%,65.7%,52.8%,69.4%,41.1%,47.2%,25.9%,,22.1%,70.7%,55.4%,71.1%,18.4%,41.4%,
Nc1nc(=S)c2ncn(C3OC(COC(=O)c4ccc(Cl)cc4)C(OC(=O)c4ccc(Cl)cc4)C3OC(=O)c3ccc(Cl)cc3)c2[nH]1 (stereo unspecified),86.9%,97.8%,106%,91.1%,82.7%,86.8%,98%,84.4%,123%,105%,,102%,88%,90.4%,114%,89.9%,99.4%,,
O=C(Nc1ccc(N=Nc2ccccc2)cc1)c1cccc2ccccc12,78.2%,77.9%,60.5%,61.1%,82.5%,34.9%,46.1%,79.4%,77.1%,85.3%,21.3%,71.6%,65.9%,77.5%,57.1%,69%,37.6%,,
COc1ccc2c(CCC(c3ccccc3)c3ccccc3)c3[n+](cc2c1OC)CCc1cc2c(cc1-3)OCO2,24.7%,33.1%,9.37% (active),-3.4% (active),-9.89% (active),-0.122% (active),15.7%,14.8%,-58.8% (active),18.5%,6.12% (active),-7.17% (active),-28.7% (active),19.8%,-15.8% (active),13.6%,2.51% (active),,
CCCCn1c(C)nc2cc(Nc3nc(N4CCCCC4)nc4nc[nH]c34)ccc21,,81.8%,62.1%,65.5%,-9.51% (active),52.6%,48.4%,49.1%,28.9%,60.2%,28.7%,61.5%,39.2%,60.4%,47.1%,71.2%,32.8%,22.1%,62.1%
C=CCCCC(=O)CCC(=O)OCC1O[C@@H](O[C@@H]2C(O)[C@@H](OC(C)=O)C(C)O[C@H]2O[C@H](CC=C)CCCCC)C(O)[C@@H](OC(=O)/C(C)=C/C)[C@@H]1OC(=O)/C=C/c1ccccc1 (stereo partly specified),9.34% (active),39.6%,9.18% (active),10.6%,0.347% (active),34.8%,24.6%,18.9%,-8.37% (active),33.3%,34.3%,17.7%,4.48% (active),29.2%,-11.9% (active),14.3%,-10.3% (active),,
COC(=O)[C@H](Cc1ccc(O)cc1)NC(=O)[C@@H](OC)[C@@H]1Cc2cc3cc(OC4CC(OC5CC(O)C(O)C(C)O5)C(O)C(C)O4)c(C)c(O)c3c(O)c2C(=O)[C@H]1OC1CC(OC2CC(OC3CC(C)(O)C(O)C(C)O3)C(O)C(C)O2)C(O)C(C)O1 (stereo partly specified),-17.6% (active),11.1%,19.3%,6.99% (active),12.2%,-19.5% (active),4.32% (active),1.98% (active),-22.8% (active),15.8%,7.28% (active),-43% (active),19.5%,20.7%,7.09% (active),-27.1% (active),-20.2% (active),-71.5% (active),2.42% (active)
COC(=O)CNC(=O)[C@@H](OC)[C@@H]1Cc2cc3cc(OC4CC(OC5CC(O)C(O)C(C)O5)C(O)C(C)O4)c(C)c(O)c3c(O)c2C(=O)[C@H]1OC1CC(OC2CC(OC3CC(C)(O)C(O)C(C)O3)C(O)C(C)O2)C(O)C(C)O1 (stereo partly specified),,15.7%,21.6%,9.15% (active),9.61% (active),-19% (active),7.82% (active),-2.99% (active),-17.6% (active),17.2%,10.2%,-35.3% (active),21.5%,21.1%,6.85% (active),-28.7% (active),-32.1% (active),-75.4% (active),6.03% (active)
Cc1ccc(F)c(NC(=O)Nc2ccc(-c3cccc4[nH]nc(N)c34)cc2)c1,57.6%,21.5%,-7.49% (active),10.2%,63.8%,-23.3% (active),-50.5% (active),36.4%,-48.7% (active),27.5%,7.81% (active),-4.64% (active),9.7% (active),30%,42.8%,3.67% (active),28.3%,-20.1% (active),16%
Nc1c(C(=O)c2ccccc2)sc2nc(-c3cccs3)cc(-c3cccs3)c12,80.6%,80.8%,59.6%,14.2%,69.2%,-20.7% (active),36.2%,47.6%,35.9%,68.2%,18.9%,74.4%,58.4%,53.5%,35%,39.4%,27%,,
Cc1c(Cn2c(C)nc3c(C(=O)O)cc(N4CCOCC4)cc32)cccc1C(F)(F)F,114%,98.8%,79%,102%,88.3%,62.9%,89.7%,95.8%,,108%,87.4%,91.8%,110%,88.6%,75.1%,113%,89%,27.3%,79%
COc1cnc2c(c1)C(=O)c1c-2n(CCCn2ccnc2)c(=O)c2cc(Cl)ccc12,6.75% (active),22.4%,-16.7% (active),1.24% (active),31.8%,12.3%,17.4%,-17.9% (active),11.1%,2.01% (active),5.92% (active),,55.2%,21.9%,0.124% (active),-11.6% (active),-2.18% (active),-33.6% (active),
Cc1cc(O)cc(-c2c(-c3ccnc(-c4cccnc4)c3)cnn2C)c1,69.5%,66.6%,67.2%,67.4%,42.7%,46.9%,78.1%,67.7%,84.6%,70.4%,57.8%,49.7%,60.2%,72.8%,59.2%,42.7%,66%,54.4%,83.1%
